# Columns and labels:
# Settings in all cases: concentration: 1 μM, replicates: in singlicate; n = 1
# [1] = test system: FGFR1
# [2] = test system: FGFR2
# [3] = test system: FGFR3
# [4] = test system: FGFR4
# [5] = test system: FGR
# [6] = test system: FLT1
# [7] = test system: FLT3-autoinhibited
# [8] = test system: FLT3
# [9] = test system: FLT4
# [10] = test system: FRK
# [11] = test system: FYN
# [12] = test system: GAK
# [13] = test system: T1, GCN2(Kin.Dom.2,S808G)
# T1 construct: gene EIF2AK4
# [14] = test system: GRK1
# [15] = test system: T2, GRK2
# T2 construct: gene ADRBK1
# [16] = test system: T3, GRK3
# T3 construct: gene ADRBK2
# [17] = test system: GRK4
# [18] = test system: GRK7
# [19] = test system: GSK3A
# [20] = test system: GSK3B
# 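Also: KINOMEscan kinase panel screen.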
SMILES,%Inh [1],%Inh [2],%Inh [3],%Inh [4],%Inh [5],%Inh [6],%Inh [7],%Inh [8],%Inh [9],%Inh [10],%Inh [11],%Inh [12],%Inh [13],%Inh [14],%Inh [15],%Inh [16],%Inh [17],%Inh [18],%Inh [19],%Inh [20]
Cl.Cl.NCC(C(=O)Nc1cc(Br)c(-c2ccnc3[nH]ccc23)s1)c1ccccc1 (centres unmarked) [GSK1269851],30%,8%,27%,44%,55%,16%,20%,86%,0%,12%,30%,83%,0%,56%,13%,62%,86%,13%,0%,7%
NCCCC(NC(=O)c1cc(Br)c(-c2ccnc3[nH]ccc23)s1)c1ccccc1.O=C(O)C(F)(F)F.O=C(O)C(F)(F)F (centres unmarked) [GSK1287544],52%,16%,30%,18%,24%,60%,6%,83%,38%,2%,2%,23%,7%,68%,75%,85%,57%,83%,0%,15%
Nc1ncnc2c1nc(-c1ccccc1)n2-c1ccccc1 [SKF-97293],12%,20%,0%,0%,31%,9%,14%,20%,0%,0%,0%,1%,0%,36%,0%,13%,13%,43%,0%,40%
CN(C)S(=O)(=O)c1cc(-c2ccc3nccc(-c4cccc(S(N)(=O)=O)c4)c3c2)cnc1N [GSK1669921],0%,22%,26%,13%,22%,25%,19%,1%,1%,7%,28%,28%,0%,5%,0%,0%,12%,8%,0%,3%
COc1cc(Nc2nccc(N3CCC(NC(=O)c4cc5ccccc5s4)C3)n2)cc(OC)c1OC (centres unmarked) [GSK1379760],0%,0%,18%,0%,23%,36%,3%,33%,26%,9%,8%,27%,4%,0%,0%,17%,19%,0%,0%,4%
Cc1ccc(S(=O)(=O)Nc2ccc(Nc3nccc(Nc4cccc5[nH]ncc45)n3)cc2)cc1 [GSK581271],0%,15%,7%,0%,56%,19%,0%,28%,5%,73%,41%,44%,0%,0%,0%,42%,0%,0%,24%,10%
Cl.c1ccc(-c2ccc3c(Nc4ccc5[nH]ncc5c4)ccnc3c2)nc1 [GW440137],14%,0%,11%,0%,30%,62%,2%,0%,39%,0%,50%,68%,0%,0%,0%,22%,0%,0%,16%,17%
Cn1cc(-c2ccc3c(c2)CCN3C(=O)Cc2cccc(Cl)c2)c2c(N)ncnc21 [GSK2606590],23%,0%,0%,0%,35%,59%,1%,91.8%,45%,8%,27%,33%,43%,5%,0%,0%,11%,0%,5%,3%
CC(C)(C)c1ccc2nccc(Nc3cccc(O)c3)c2c1 [GW856795],0%,0%,0%,0%,54%,0%,64%,10%,0%,84%,71%,62%,15%,9%,39%,0%,16%,17%,0%,9%
CCc1ccc(-c2ccc3c(c2)-c2c(cnn2C)S(=O)(=O)N3C)cc1,3%,0%,0%,0%,0%,0%,9%,0%,0%,0%,3%,8%,16%,11%,0%,0%,16%,0%,0%,13%
